Hits are enriched below; roughly 3.3% of the tested compounds scored in any of these assays.
Mcl1 Bid PPI = Mcl-1/Bid interaction inhibition. Q07820. TR-FRET Mcl-1/Bid-Dy647 peptide binding, 1536-well. inhibition, % at 21.7 µM. 0.97% of 220,000 active;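 active = compounds that cut the binding signal by more than half at the single screening dose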;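 note: His-tagged Mcl-1 with europium anti-His antibody binding Bid BH3 peptide; 0% = Mcl-1 plus peptide wells and 100% = peptide-only wells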
Target sequence (Q07820 whole entry, looked up): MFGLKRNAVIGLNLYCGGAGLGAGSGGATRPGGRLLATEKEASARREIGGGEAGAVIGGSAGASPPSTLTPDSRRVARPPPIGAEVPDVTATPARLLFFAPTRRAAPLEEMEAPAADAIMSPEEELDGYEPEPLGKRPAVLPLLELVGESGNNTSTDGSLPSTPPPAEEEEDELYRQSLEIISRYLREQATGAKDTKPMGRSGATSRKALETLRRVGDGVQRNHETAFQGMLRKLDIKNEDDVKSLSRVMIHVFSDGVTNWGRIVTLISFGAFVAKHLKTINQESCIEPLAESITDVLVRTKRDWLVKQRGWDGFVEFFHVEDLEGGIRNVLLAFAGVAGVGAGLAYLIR
eIF4E 4G PPI = eIF4E/eIF4G interaction inhibition in translation initiation | inhibition, % at 21.7 µM | 0.37% of 220,000 active | P63073+Q04637 | TR-FRET eIF4E-eIF4GI(517-606) binding, 2 h;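 note: 0% = full FRET control wells and 100% = background wells lacking eIF4GI fragment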
NCF1 inh = inhibitors of human p47phox binding | p47phox/p22phox peptide binding, fluorescence polarization, 2 h | 0.53% of 220,000 active | inhibition, % at 24.7 µM | P14598;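 note: 0% = p47phox with labelled peptide and 100% = labelled peptide alone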
Target sequence (P14598 whole entry, looked up): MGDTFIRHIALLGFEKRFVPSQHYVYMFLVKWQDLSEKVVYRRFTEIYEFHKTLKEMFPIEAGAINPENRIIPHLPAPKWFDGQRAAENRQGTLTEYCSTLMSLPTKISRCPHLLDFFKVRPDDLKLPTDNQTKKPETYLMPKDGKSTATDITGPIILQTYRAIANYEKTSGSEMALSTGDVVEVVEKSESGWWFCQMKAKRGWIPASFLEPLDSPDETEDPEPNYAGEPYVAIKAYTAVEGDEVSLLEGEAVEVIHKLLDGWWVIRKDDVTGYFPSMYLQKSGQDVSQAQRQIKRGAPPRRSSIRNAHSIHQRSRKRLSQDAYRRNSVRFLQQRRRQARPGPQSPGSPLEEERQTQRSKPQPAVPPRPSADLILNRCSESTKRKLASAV
14-3-3 Bad inh = disrupts binding of bovine 14-3-3 zeta to phospho-Bad peptide. P63103. TR-FRET 14-3-3zeta/Dy647-pBad peptide displacement, 1 h. inhibition, % at 21.7 µM. 0.71% of 220,000 active;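 active = inhibition above about 70%, limit read from the data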;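 note: 0% = full 14-3-3 plus peptide FRET controls and 100% = background without 14-3-3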
Bim-Mcl-1 = disrupts Bim peptide binding to human Mcl-1; Q07820; Bead-based flow cytometry, Bim peptide-Mcl-1 binding; inhibition, % at 10 µM; 0.1% of 190,000 active; AID 1009; in the data active = inhibition above about 40%;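 note: 0% = no compound tracer wells and 100% = peptide blocker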
Mcl1 Noxa PPI = Mcl-1/Noxa interaction inhibition; TR-FRET Mcl-1/Noxa peptide binding, 2 h; inhibition, % at 21.7 µM; 1.5% of 220,000 active;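 active = compounds that cut the protein-peptide binding signal by more than 50% relative to plate controls in a single-dose test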;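 note: His-tagged Mcl-1 with rhodamine Noxa BH3 peptide and terbium anti-His antibody; 0% = Mcl-1 plus Noxa peptide wells and 100% = peptide-only wells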
Active calls of the source: *; . = no result given; [ ] = another dose, or the depositor's remark.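 Rule for the calls, unless noted: active = inhibition above about 30% (limit read from the data); inactive = the rest.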

SMILES | Mcl1 Bid PPI | eIF4E 4G PPI | NCF1 inh | 14-3-3 Bad inh | Bim-Mcl-1 | Mcl1 Noxa PPI
NC(=S)n1[nH]c(-c2ccc([N+](=O)[O-])cc2)c(N=Nc2ccccc2[N+](=O)[O-])c1=O | 90.1* | -18.5 | 30.1* | 65.0 | -174.0 | 84.2*
CCOC(=O)CCC(=O)Nc1ccc(S(=O)(=O)N2CCCC2)cc1 | -8.1 | 3.6 | -8.1 | -8.0 | -4.0 | -17.3
O=S(=O)(Nc1ccc(Cl)cc1)c1ccc2c(c1)CCO2 | 16.4 | -0.9 | -15.1 | 98.0* | . | 3.4
O=C(NNc1c2ccccc2nc2ccccc12)c1ccc(O)cc1O | 55.4* | 0.4 | -46.4 | 14.2 | -1.0 | 68.4*
O=C(O)c1nn(CC(=O)N(C2CCCCC2)C2CCCCC2)c(=O)c2ccccc12 | -7.1 | -0.7 | -7.7 | -0.6 | -1.0 | 2.5
Nc1[nH]n(-c2ccccc2)c(=O)c1N=Nc1ccc2ncsc2c1 | -18.5 | 9.4 | 1.9 | -2.7 | . | 62.5*
Cc1onc(-c2ccccc2Cl)c1C(=O)NC(=S)Nc1ccc(C(C)C)cc1 | -23.6 | 4.9 | -8.3 | -3.1 | . | 4.1
O=C(Nc1cc(C(F)(F)F)ccc1N1CCOCC1)c1ccccc1F | -20.4 | 1.7 | -3.4 | 72.8* | -2.0 | -0.3
Cc1[nH]n(C(N)=S)c(=O)c1N=Nc1ccc2ccccc2c1 | -122.6 | -2.5 | -11.8 | -28.1 | 2.0 | -16.9
CN(C)CCCCOc1ccccc1-c1ccccc1 | 73.0* | 2.1 | 12.7 | 67.8 | -3.0 | 25.3
CN(C)c1ccc(/C=C2/SC(=O)N(CCN=C3NS(=O)(=O)c4ccccc43)C2=O)cc1 | 34.5 | 4.9 | 7.9 | 1.1 | 78.0* | 52.3*
C/C=C(\C)C(=O)Nc1cccc(C2=NOC3(C2)C[C@@H](C(N)=O)N(C(=O)/C(C)=C/C)C3)c1 (some centres undefined) | -36.4 | 96.0* | -7.8 | 0.6 | . | 0.7
O=[N+]([O-])c1cccc(-c2nnc(-c3ccc4c(c3)OCO4)o2)c1 | 60.1* | -3.5 | 29.6 | 43.3 | 1.0 | 62.2*
CCc1ccc(S(=O)(=O)Nc2cc(SCC(=O)O)c(O)c3ccccc23)cc1 | -29.4 | 5.2 | -1.5 | 41.2 | 4.0 | 55.7*
COc1ccc2nc(C)cc(Sc3nc4ccccc4s3)c2c1 | -46.8 | 16.4 | -22.4 | -1.7 | . | 15.1
CC(C)=C(NC(=O)c1ccccc1)C(=O)Nc1ccc(C(=O)O)cc1 | -15.1 | 4.0 | -16.8 | 1.4 | . | 6.0
Cc1cc(NC(=O)CSc2ccccc2)no1 | -21.0 | 65.7* | -8.4 | 1.8 | -2.0 | -2.1
O=C(CCn1c(=O)c2ccccc2n(Cc2cccnc2)c1=O)NCc1ccc2c(c1)OCO2 | -4.9 | 0.7 | -17.2 | -6.0 | 0.0 | 9.4
O=S1(=O)c2ccccc2C(CCO)N1Cc1ccccc1 (centres undefined) | -45.6 | -3.0 | -7.5 | -2.8 | . | 1.0
O=c1[nH]c(NNC(=S)NC2CCCCC2)nc2c1C1(CCCC1)Cc1ccccc1-2 | -75.9 | -7.6 | -5.0 | -11.7 | . | -63.8
O=C(O)c1ccc2nc(-c3ccccc3)c(-c3ccccc3)nc2c1 | -12.6 | -6.4 | 8.3 | -4.9 | -6.0 | 12.1
O=c1cc(/C=C/c2ccccc2)oc2ccccc12 | 5.1 | -0.8 | -19.6 | 4.8 | -1.0 | 3.1
Cc1cccc(-c2oc(C)c(C)[n+]2[O-])c1 | 26.3 | -11.6 | -1.6 | 72.5* | -2.0 | 16.2
COc1cc(C2C3=C(CCCC3=O)Nc3[nH]n(-c4ccccc4)c(=O)c32)ccc1OC(C)=O (centres undefined) | -16.6 | -1.6 | 4.5 | -8.9 | 2.0 | 20.5
CC1=CC(=C(C#N)c2nc3ccccc3s2)C=C(C)N1CC1CCCO1 (centres undefined) | -11.8 | 0.9 | -69.7 | -9.0 | 2.0 | 19.6
SMILES | Mcl1 Bid PPI | eIF4E 4G PPI | NCF1 inh | 14-3-3 Bad inh | Bim-Mcl-1 | Mcl1 Noxa PPI
O=C(NC(=S)Nc1ccc2oc(-c3ccncc3)nc2c1)c1ccccc1F | 23.6 | 9.5 | -81.4 | 73.3* | -8.0 | 11.9
Cc1ccc2[nH]c3c(c2c1)CCNC3=O | -53.4 | 1.0 | -1.6 | -1.9 | -13.0 | 6.5
C=CCNc1nc(-c2ccc(O)c(C(N)=O)c2)cs1 | -25.7 | 10.5 | -5.9 | 75.9* | 0.0 | 34.6
COc1ccc(Br)cc1C(=O)N/N=C/c1ccc([N+](=O)[O-])cc1 | 5.0 | 6.3 | -5.3 | 15.4 | -3.0 | 16.7
CCn1cc(-c2n[nH]c(=S)n2-c2ccc(C)cc2Br)c(=O)c2ccc(C)nc21 | -13.8 | 5.2 | -10.8 | 0.0 | . | 19.6
COc1cc(C(=O)Nc2ccc(N(C)C)cc2)cc(OC)c1OC | -100.1 | 9.9 | -12.7 | 1.2 | 2.0 | 77.6*
CCOc1cc(/C=N/NC(=O)C(N)=O)cc(Br)c1O | -46.5 | -6.8 | -7.9 | 15.2 | 2.0 | 48.4
CC(=O)N1CCN(CC(=O)Nc2cc([N+](=O)[O-])ccc2Cl)CC1 | -48.2 | 4.6 | 0.7 | -3.0 | -1.0 | 2.1
C=CCn1c(SCC(=O)Nc2ccc(-c3nc4ccc(C)cc4s3)cc2)nnc1-c1ccccc1 | 65.5* | 32.8*[fluorescence artefact?] | 12.9 | 91.9*[fluorescence artefact?] | -1.0 | 70.0*
CNNC(=S)Nc1cccc(SC)c1 | -15.1 | 1.8 | -12.4 | -3.2 | . | 11.8
COc1ccc(C(=O)/C=C/C(=O)N(CC(=O)NC2CCCCC2)CC2CCCO2)c(O)c1 (centres undefined) | 30.1 | 4.6 | -4.1 | 3.5 | -6.0 | 68.5*
S=c1[nH]nc(-c2cc(-c3ccccc3)n[nH]2)n1/N=C/c1ccc(Br)s1 | 47.7 | 6.0 | 14.5 | 49.9 | . | 69.9*
CN(C)[C@@H]1C(=O)C(C(=O)NCN2CCCC2)=C(O)[C@@]2(O)C(=O)C3=C(O)c4c(O)cccc4[C@@](C)(O)C3CC12 (some centres undefined) | 86.8* | 63.8* | 9.2 | 85.2* | 22.0 | 103.4*
COc1ccccc1/C=C1/SC(=O)N(CCC(=O)Nc2ccc(S(=O)(=O)Nc3nccs3)cc2)C1=O | -134.9 | 7.7 | -48.1 | -1.8 | -4.0 | 77.9*
O=C1CCCC(O)=C1C(C#Cc1ccccc1)C1=C(O)CCCC1=O | -3.7 | 42.2*[fluorescence artefact?] | 11.3 | 3.9 | 0.0 | 52.2*
N#Cc1c(-c2ccccc2)cc(-c2ccco2)c(C#N)c1N | 14.3 | -2.4 | -53.5 | 11.8 | -1.0 | 73.7*
Cc1ccc(O)c(C(=O)c2cnn(C(=O)COc3ccccc3C#N)c2)c1 | 17.7 | 9.4 | 32.3* | 30.7 | . | 31.1
Cc1cccc(OCC(=O)N(C)CCc2ccccn2)c1 | 57.5* | 4.1 | 0.5 | 71.2* | 0.0 | 12.1
O=C(NCc1cccnc1)c1csc2c1CCCC2 | -15.3 | 0.6 | -6.3 | -10.4 | -3.0 | 10.3
CC(=O)NC(c1cccs1)c1cc([N+](=O)[O-])c2cccnc2c1O (centres undefined) | 25.2 | 3.4 | -7.8 | 7.8 | 0.0 | 54.5*
